This passage reports cell viability results from the supplement of paper PMC12808144.

Values without a mark were called inactive.

For one assay, the system named is Mel-DCC-11. The assay is described as follows: cell viability relative to DMSO control (fraction of DMSO control); higher = less cytotoxic, active = 0.5 or less. To be noted: 1 µM; 120 h. An outline of the steps: (§1)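 Luminescence from ATPlite 1step was read after 120 h in 384-well plates carrying 315 approved anti-cancer drugs (TargetMol), acoustically pre-spotted to give 1 µM in duplicate. Cells were seeded in 40 µl per well: 2500/well NHEM-hTERT immortalized melanocytes and 1500/well patient-derived Mel-DCC-11 and Mel-DCC-11-R, its resistant subline, which was assayed alone and with 8 µM of its selecting drug. Viability was normalised to vehicle-treated controls and averaged across duplicate wells.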

The next assay relates to NHEM-hTERT. The assay is described as above. To be noted: 1 µM; 120 h. An outline of the steps: as §1
A further assay concerns Mel-DCC-11-R. The assay is described as follows: cell viability relative to DMSO control (fraction of DMSO control); higher = less cytotoxic, active = 0.8 or less. To be noted: 1 µM, 120 h. The method in brief:
as §1

For `COc1ccc2cc1Oc1ccc(cc1)C[C@H]1c3cc(c(OC)cc3CCN1C)Oc1c(OC)c(OC)cc3c1[C@H](C2)N(C)CC3` [Tetrandrine], the cell viability is 0.653 in the assay with Mel-DCC-11, 1.25 in the assay with NHEM-hTERT, 0.886 in the assay with Mel-DCC-11-R (vemurafenib co-treatment 0 µM) and 1.05 in the assay with Mel-DCC-11-R (vemurafenib co-treatment 8 µM).

Regarding `NC(=O)c1ncn([C@@H]2O[C@H](CO)[C@@H](O)[C@H]2O)c1N` [AICAR (Acadesine)], the cell viability in the assay on Mel-DCC-11 is 1.34; with NHEM-hTERT it was 1.06; in the assay with Mel-DCC-11-R (vemurafenib co-treatment 0 µM), 1.12; in the assay with Mel-DCC-11-R (vemurafenib co-treatment 8 µM), 1.21.

Take `O=NN(CCCl)C(=O)NCCCl` [Carmustine]: the cell viability in the assay on Mel-DCC-11 was 1.16; in the assay with NHEM-hTERT, 0.992; in the assay with Mel-DCC-11-R (vemurafenib co-treatment 0 µM), 0.987; with Mel-DCC-11-R (vemurafenib co-treatment 8 µM) it was 1.02.

For `CC[C@H](Nc1ncnc2[nH]cnc12)c1nc2cccc(F)c2c(=O)n1-c1ccccc1` [Idelalisib], the cell viability was 0.978 in the assay with Mel-DCC-11, 0.983 in the assay on NHEM-hTERT, 1.07 in the assay with Mel-DCC-11-R (vemurafenib co-treatment 0 µM) and 0.961 with Mel-DCC-11-R (vemurafenib co-treatment 8 µM).

As to `CC1=C(CC(=O)O)c2cc(F)ccc2/C1=C\c1ccc(S(C)=O)cc1` (configuration not stated) [Sulindac], the cell viability in the assay with Mel-DCC-11 was 0.701; in the assay with NHEM-hTERT, 0.963; in the assay with Mel-DCC-11-R (vemurafenib co-treatment 0 µM), 0.986; in the assay on Mel-DCC-11-R (vemurafenib co-treatment 8 µM), 1.03.

With `Nc1nc2[nH]nnc2c(=O)[nH]1` [8-Azaguanine], the cell viability with Mel-DCC-11 was 1.68; with NHEM-hTERT it was 1.08; in the assay on Mel-DCC-11-R (vemurafenib co-treatment 0 µM) it was 1.42; in the assay with Mel-DCC-11-R (vemurafenib co-treatment 8 µM), 1.05.

On to `Cc1ccc(=O)n(-c2ccccc2)c1` [Pirfenidone], for which the cell viability was 1.14 with Mel-DCC-11, 1.02 in the assay on NHEM-hTERT, 1.03 in the assay with Mel-DCC-11-R (vemurafenib co-treatment 0 µM) and 1.1 with Mel-DCC-11-R (vemurafenib co-treatment 8 µM).

For the compound `CC1=C(/C=C/C(C)=C/C=C/C(C)=C\C(=O)O)C(C)(C)CCC1` [Isotretinoin], the cell viability with Mel-DCC-11 is 1.16; in the assay on NHEM-hTERT, 1.04; with Mel-DCC-11-R (vemurafenib co-treatment 0 µM) it was 0.938; in the assay on Mel-DCC-11-R (vemurafenib co-treatment 8 µM), 1.3.

With `Cn1nnc(-c2ccc(-c3ccc(N4C[C@H](CO)OC4=O)cc3F)cn2)n1` [Torezolid], the cell viability in the assay on Mel-DCC-11 is 2; in the assay on NHEM-hTERT, 0.958; with Mel-DCC-11-R (vemurafenib co-treatment 0 µM), 0.848; in the assay on Mel-DCC-11-R (vemurafenib co-treatment 8 µM), 0.663 (active).

Turning to `CO[C@H]1C=CO[C@@]2(C)Oc3c(C)c(O)c4c(O)c(c(/C=N/N5CCN(C)CC5)c(O)c4c3C2=O)NC(=O)/C(C)=C\C=C/[C@H](C)[C@H](O)[C@@H](C)[C@@H](O)[C@@H](C)[C@H](OC(C)=O)[C@@H]1C` [Rifampicin], the cell viability with Mel-DCC-11 was 0.597; in the assay on NHEM-hTERT it was 1.03; with Mel-DCC-11-R (vemurafenib co-treatment 0 µM), 0.882; in the assay on Mel-DCC-11-R (vemurafenib co-treatment 8 µM) it was 0.848.

Turning to `N#Cc1ccc(C(c2ccc(C#N)cc2)n2cncn2)cc1` [Letrozole], the cell viability is 1.01 in the assay on Mel-DCC-11, 1.03 in the assay on NHEM-hTERT, 1.08 with Mel-DCC-11-R (vemurafenib co-treatment 0 µM) and 1.06 in the assay on Mel-DCC-11-R (vemurafenib co-treatment 8 µM).

As for `CCCS(=O)(=O)Nc1ccc(F)c(C(=O)c2c[nH]c3ncc(-c4ccc(Cl)cc4)cc23)c1F` [Vemurafenib], the cell viability in the assay on Mel-DCC-11 is 0.983; in the assay on NHEM-hTERT, 0.746; with Mel-DCC-11-R (vemurafenib co-treatment 0 µM), 0.991; in the assay with Mel-DCC-11-R (vemurafenib co-treatment 8 µM) it was 0.905.

As to `COC(=O)C1=C(C)NC(C)=C(C(=O)OC)C1c1ccccc1[N+](=O)[O-]` [Nifedipine], the cell viability with Mel-DCC-11 is 1.07; in the assay with NHEM-hTERT, 1.03; with Mel-DCC-11-R (vemurafenib co-treatment 0 µM), 1.1; with Mel-DCC-11-R (vemurafenib co-treatment 8 µM), 1.18.

With `c1cn2cc(-c3ccc4cn[nH]c4c3)nc(Nc3ccc(N4CCOCC4)cc3)c2n1` [Entospletinib], the cell viability in the assay on Mel-DCC-11 was 0.988; in the assay on NHEM-hTERT, 0.558; in the assay with Mel-DCC-11-R (vemurafenib co-treatment 0 µM), 0.904; in the assay with Mel-DCC-11-R (vemurafenib co-treatment 8 µM) it was 0.877.

Consider `CS(=O)(=O)CCNCc1ccc(-c2ccc3ncnc(Nc4ccc(OCc5cccc(F)c5)c(Cl)c4)c3c2)o1.Cc1ccc(S(=O)(=O)O)cc1.Cc1ccc(S(=O)(=O)O)cc1.O` [Lapatinib ditosylate monohydrate], for which the cell viability with Mel-DCC-11 was 1.13; in the assay with NHEM-hTERT, 1.05; with Mel-DCC-11-R (vemurafenib co-treatment 0 µM), 1.14; with Mel-DCC-11-R (vemurafenib co-treatment 8 µM), 0.823.

Turning to `CCc1c2c(nc3ccc(OC(=O)N4CCC(N5CCCCC5)CC4)cc13)-c1cc3c(c(=O)n1C2)COC(=O)[C@]3(O)CC` [Irinotecan], the cell viability in the assay on Mel-DCC-11 was 0.988; in the assay on NHEM-hTERT, 0.894; in the assay on Mel-DCC-11-R (vemurafenib co-treatment 0 µM), 0.98; in the assay on Mel-DCC-11-R (vemurafenib co-treatment 8 µM) it was 0.694 (active).

As to `CC(=O)OCC(=O)[C@@]1(O)CC[C@H]2[C@@H]3CCC4=CC(=O)C=C[C@]4(C)[C@H]3[C@@H](O)C[C@@]21C` [Prednisolone-21-acetate], the cell viability with Mel-DCC-11 was 1.49; with NHEM-hTERT it was 0.931; in the assay with Mel-DCC-11-R (vemurafenib co-treatment 0 µM), 1.14; in the assay with Mel-DCC-11-R (vemurafenib co-treatment 8 µM), 1.04.

`C=C[C@H]1[C@@H](O[C@@H]2O[C@H](CO)[C@@H](O)[C@H](O)[C@H]2O)OC=C2C(=O)OCC[C@]21O` [Swertiamarin]: the cell viability in the assay on Mel-DCC-11 was 1.35; in the assay with NHEM-hTERT, 0.942; in the assay on Mel-DCC-11-R (vemurafenib co-treatment 0 µM) it was 0.976; in the assay on Mel-DCC-11-R (vemurafenib co-treatment 8 µM) it was 1.2.
